In PubChem BioAssay AID504854 (Southern Research Specialized Biocontainment Screening …, 2011):
Measured potencies and affinities stand elsewhere. Calls of active or inactive are those of the source. How the calls were made is not given here.

Assay: Vero cell cytotoxicity, dose response, cytotoxicity control for M. tuberculosis growth inhibitor project, Vero cells, purified and synthesized compounds, set 4 (AID 504854)
Details: series mostly up to 100 µM

| Compound | outcome |
| --- | --- |
| Nc1cc(=O)[nH]c(SCC(=O)NC2CCCCC2)n1 | inactive |
| COc1cccc(NC(=O)CSc2nc3c(c(=O)[nH]2)CCC3)c1 | inactive |
| Cc1cc(=O)[nH]c(=S)[nH]1 | inactive |
| Cc1nc(SCc2ccccc2Cl)[nH]c(=O)c1C | inactive |
| Cc1cccc(/C=C/C(=O)c2ccc([N+](=O)[O-])o2)c1 | inactive |
| CC[N+](C)(CC)CCCCOc1ccc2c(c1)C(=O)c1cc(OCCCC[N+](C)(CC)CC)ccc1-2 | inactive |
| Cc1cnc(SCC(=O)NC2CCCCC2)[nH]c1=O | inactive |
| Cc1ccc(NC(=O)COC(=O)CCc2c[nH]c3ccccc23)cc1[N+](=O)[O-] | inactive |
| CCOC(=O)CSc1nc(C)c(C)c(=O)[nH]1 | inactive |
| Cn1c(SCC(=O)NC2CCCCC2)nc2ccccc2c1=O | inactive |
| CCOC1OC(=O)C(Cl)=C1Nc1ccccc1C (stereo unspecified) | inactive |
| O=c1[nH]c(=S)[nH]c2ccccc12 | inactive |
| Cc1nc(SCC(=O)NC2CCCC2)[nH]c(=O)c1C | inactive |
| CN1CCC(NC(=O)CSc2nc3ccccc3c(=O)[nH]2)CC1 | inactive |
| COc1ccc(NC(=O)CSc2nc3ccccc3c(=O)[nH]2)cc1 | inactive |
| Cc1nc(SCC(N)=O)[nH]c(=O)c1C | inactive |
| Nc1c(C(=O)NC2CCCCC2)nsc1C(=O)OCC(=O)NC1CCCCC1 | inactive |
| O=C(CSc1nc2ccccc2c(=O)[nH]1)N1CCOCC1 | inactive |
| O=C(CSc1ccccn1)NC1CCCCC1 | inactive |
| CN(C)C(=O)CSc1nc2ccccc2c(=O)[nH]1 | inactive |
| CC(C)CCNC(=O)CSc1nc2ccccc2c(=O)[nH]1 | inactive |
